In all, about 2,300 sequences were measured (“median log2 fold change of GCK-ALFA target abundance (FLAG IP / Myc IP barcode read proportion)”: median about 0.095, lowest 2% from about -0.47 on). The entries come from a sample that favours the lowest values as a whole.
B1: LC3A_28_1195 (protein)
chain: SLAEETIKKIREQAKKALEEGDGAVIEVNISKELSDEGIDKILETIKEEAAKLADLESVSIIINVESGVSQENIDKIADTGEEIEEKYPNVTVIIALDED
B2: LC3A_28_898 (protein)
chain: MSALESAEAALAAVRAAVAAGDQAPLVLEVKAPSTEEDTEKLIELLEEIAREASQLTGVTIVIDIDESVSEENQQKLIDKAEELEKKYPNVTVIIALPES
B3: LC3A_28_683 (protein)
chain: SETDESIEKALKKAKEALEKGKPEVIEIKVSGDTTEEELEKILEALEEIAEIANKVPGSAIIIDIDADLPQEFRDKLIDKAEELEEKYPNVTIIFALEER
B4: LC3A_free_0_2122 (protein)
chain: KKTVVEVVVILDESTSKETAEEIYEKLKEKAEELAKEAGAEVESSLSEVDGSYIITIKITLPTDDIDKALELEDKLVETAEEIAKEAGVEATIYSSVYLE
B5: LC3A_3_1412 (protein)
chain: LEERREALLAELRAAGWSEETLAAVEELLEALLARGAEEEAERALELLRAARDLPSERLLEVVEEALRALREEGLSPEEVIALLEELLRVARAEQEIEEL
B6: LC3A_28_1281 (protein)
chain: SEIEEEIERAIKEAKEAKEKGEPAVIEIEVPGDATEEEIEKVIKGLEEIAEILKDIPNQAIVINVDSGVKEEHIDKLVDKAEEIEEKYPNVTVIIALDED
B7: LC3A_3_1385 (protein)
chain: MEEEMEKTLERLREAGHSEETIEAARKALEALIEKGYENSAKTFIELLDELIHLPDELLLELFEDVLELIETEDIDEETLTEKIKEIASVYKNESEIEEL
B8: LC3A_free_26_2139 (protein)
chain: EKFVDIYLIDEAIDALEKAKELAKKIEGIGEKLVKLLEEALKLIEKETLESLEKAIKILKEIKELIEKDKTIDEETKKELLELVTKALEKVEEVVKIMKE
B9: LC3A_3_1411 (protein)
chain: LEERLAATEALLREAGHSEETLAAFRRLVELLLERGAEEEAERVLELVAEAKDISSEDLLAVLEEVIRALEEEGASPEEAVERLEELLRIARAEQEIEEL
B10: LC3A_147_452 (protein)
chain: ATYVITVDVLLRNDPELAERIEEEIKKIGEENGAEVEVEREEIQETPTTTEYFLRVTLKTTDEEKALKALQEVSELLDRTAEEHPESFLGAMISFEKIED
B11: LC3A_28_842 (protein)
chain: SKTEENIKKALAEAKEAAEKGESKVITLKVYKGDTEEEIDKIIETLEEIAEILKDLPNQAIIIEFEEPIDPEHQDKIIDKAEEIEKKYPNITVIIALPEE
B12: LC3A_28_844 (protein)
chain: SKTEKDIKEALERAKRAAEEGKSEVITIKVYKGDTEEEINKIIETLEEIAEILKDLPNQAILIDFEEKIDEEHQNKIIDKAEEIEKKYPNITVIIALPEE
B13: LC3A_28_846 (protein)
chain: SKTEEDIEKALKEAKEAAKKGEPAVIELKVYKGDTEEEIEKIIEALEEIAEILKDLPNQAILINFEEVIDEEHQNKILDKAEEIEKKYPNVTVIIALPEE
B14: LC3A_132_311 (protein)
chain: SEEKYKEIKEELEKKLKEAEKNIKDKEKVEKLLEEIRKLLEEAEEELSPEQVAELYDEVADRLWKLSQKALEAGQEDVALELDAAAIEAASRSLEAEKLI
B15: LC3A_free_46_2418 (protein)
chain: YRGIVEADLLGLTEEQVEEVIERVKEKAKRLEEEYGVKVEVEVEVEKNEDGTYFLRIKVTIEGEDREKVEKAANEVVDLLEKLADEYGAAMIISIEFEEL
B16: LC3A_147_515 (protein)
chain: MYEVDIDILVKREGEEEVLEELEEILEELREEGYEVEVLEKRIEREGDEVFIYVKVLIRAPTPEEAEKAVNRLISRLEELEEKHKDLILGSLISVEKIEP
B17: LC3A_147_484 (protein)
chain: MRVYVDVLVDDEETAEELVRLMEATVEELRAQGIRVELRVEIEEVEPGVYFVEIEVEIEAETEEEEQAAAQRVIDALEAFDEANKDRVLGTLISVEREER
B18: LC3A_132_312 (protein)
chain: MEEKYAEIKARLDALLDEAAANIKDKAKVQALLKEIKALLEEAEKELTPEQVAELYDYVADRLDALSQQALAAGQEDVALDLDAASIEAASRSLEAEKKI
B19: LC3A_free_8_2551 (protein)
chain: NSQEFAEKVSEIIDEAEEKVKKILTENGVDREKRLLLELLFGEIIIEVISLRDKSKEEIAKAAKEGLEEVKEEAESLDEETKAKVNAVIDEAEAKIEALL

molecular target: MAP1LC3A, Q9H492; assay: median log2 fold change of GCK-ALFA target abundance (FLAG IP / Myc IP barcode read proportion) (log2 ratio); each designed protein is fused to an ALFA-tag nanobody in HEK293 cells to bring the named protein to FLAG-tagged glucokinase (GCK); Myc marks an untargeted standard; higher = target protein stabilised (more abundant); details: target protein: 3xFLAG-MCP-GCK-ALFA reporter; HEK293 landing pad (RPLP)
Outline: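 An ALFA-nanobody-fused binder library was recombined into HEK293 landing-pad cells and induced with 2 μg mL^−1 doxycycline. Cells were transfected with a plasmid expressing a FLAG-tagged target and a Myc-tagged standard. After 48 h, lysates underwent anti-FLAG and anti-Myc immunoprecipitation, and circular RNA barcodes were reverse transcribed, amplified and sequenced. Target abundance is the per-binder median log2 ratio of FLAG to Myc barcode read proportions. Barcodes needed ≥10^−7 proportion in both replicates, binders ≥3 barcodes per replicate, and a 10^−6 pseudocount was added; the two replicates were pooled.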

Binder	median log2 fold change
B1	0.229
B2	0.201
B3	-0.521
B4	-0.221
B5	0.243
B6	-0.286
B7	0.082
B8	0.132
B9	0.212
B10	-0.0647
B11	-0.297
B12	-0.471
B13	-0.293
B14	0.256
B15	0.196
B16	-0.205
B17	-0.559
B18	0.361
B19	-0.172
